# B2AR arrestin: qHTS assay of beta-arrestin-biased ligands of beta2-adrenergic receptor; beta-arrestin recruitment to beta2AR, cell-based reporter; AID 492947, 2010; Potency, µM (highest dose often 46.1 µM), actives largely listed as activators; 0.02% of 330,000 active; Beta-2 adrenergic receptor (Homo sapiens), P07550; further: nearly all actives have a fitted effect of over 65% in size
# Target sequence (P07550 whole entry, looked up): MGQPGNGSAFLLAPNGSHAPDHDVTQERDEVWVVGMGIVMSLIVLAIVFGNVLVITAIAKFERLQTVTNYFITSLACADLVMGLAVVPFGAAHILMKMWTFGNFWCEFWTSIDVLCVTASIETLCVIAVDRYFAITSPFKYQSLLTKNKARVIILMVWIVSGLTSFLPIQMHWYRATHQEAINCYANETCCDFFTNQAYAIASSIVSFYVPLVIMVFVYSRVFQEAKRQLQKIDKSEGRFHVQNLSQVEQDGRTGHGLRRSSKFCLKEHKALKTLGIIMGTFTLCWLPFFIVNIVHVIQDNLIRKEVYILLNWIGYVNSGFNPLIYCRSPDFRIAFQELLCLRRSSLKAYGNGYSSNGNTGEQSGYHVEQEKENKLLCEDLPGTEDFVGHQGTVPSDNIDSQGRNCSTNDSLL
# GLS inhibitor: qHTS for Inhibitors of Glutaminase (GLS); Glutaminase kidney isoform, mitochondrial (Homo sapiens), O94925; GLS enzymatic activity, qHTS titration; Potency, µM (doses to about 45.5 µM), usual class: inhibitors; 0.21% of 410,000 active; AID 624170, 2012
#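 Read-out is an Amplex red fluorescence increase coupled through glutamate oxidase and HRP, measured before and after 30 min room-temperature incubation. hKGA is in 45 mM KH2PO4 (pH 8.2) with 0.02% Tween-20; glutamine added as 1mM solution.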
# BCR signal inh: qHTS Assay to Find Inhibitors of Chronic Active B-Cell Receptor Signaling; ABC-DLBCL IkBa-CBG/CBR reporter, luminescence ratio, 4 h; Potency, µM (titrated, usually from 46.1 µM), hits mostly inhibitors; 0.05% of 340,000 active; active means well fitted inhibition curve with a large enough effect in the signal ratio, with a control signal flat, not every such curve was filed as active; inconclusive means small, poorly fitted or top-dose-only effect, or effect the other way, or a change in a side signal; the % refers to the signal ratio
#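 TMD8 ABC-DLBCL cells carrying doxycycline-inducible green luciferase fused to IkappaBalpha plus unfused red luciferase were exposed to compounds (up to 46 uM) for 4 hrs at 37C. Activity came from the overlap-corrected green/red luminescence ratio.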
# Pin1 inh: qHTS Assay to Find Inhibitors of Pin1 | Peptidyl-prolyl cis-trans isomerase NIMA-interacting 1 (Homo sapiens), Q13526 | Pin1 FP peptide displacement, HiFluor488, 10 min | Potency, µM (doses to about 115 µM), actives largely listed as inhibitors | 0.009% of 390,000 active; active means well fitted inhibition curve with a large enough effect in the polarisation, with a control signal flat, not every such curve was filed as active; inconclusive means small, poorly fitted or top-dose-only effect, or effect the other way, or a change in a side signal; inactive means no such curve, though single readings can be large or run the other way; the % refers to the polarisation
# Target sequence (Q13526 whole entry, looked up): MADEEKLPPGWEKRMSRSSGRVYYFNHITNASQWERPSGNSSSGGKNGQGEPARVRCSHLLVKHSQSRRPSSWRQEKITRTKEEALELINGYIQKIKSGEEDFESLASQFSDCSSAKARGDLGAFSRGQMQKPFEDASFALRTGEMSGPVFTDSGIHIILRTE
# Tb PGK inh: qHTS Assay to Find Inhibitors of Phosphoglycerate Kinase; AID 602233, 2012; PGK/GAPDH coupled, Kinase-Glo luminescence, 60 min; Potency, µM (series often up to 57.5 µM), usual class: inhibitors; Phosphoglycerate kinase, glycosomal (Trypanosoma brucei brucei), P07378; 0.043% of 380,000 active; further: nearly all actives have a fitted effect of over 60% in size
#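 Recombinant glycosomal PGK reaction used 1,3-bisphosphoglycerate generated in-well by GAPDH (100nM final) in 100mM TEA pH 7.6, 5mM MgCl2, 0.01% Tween-20. After 60 minutes at room temperature, ATP was read by Kinase-Glo Plus luminescence end-point.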
# Tb PFK inh-1: qHTS Assay to Find Inhibitors of T. brucei phosphofructokinase. Potency, µM (highest dose often 57.5 µM), actives largely listed as inhibitors. ATP-dependent 6-phosphofructokinase (Trypanosoma brucei brucei), O15648. 0.17% of 330,000 active. AID 485367, 2010. T. brucei PFK, ADP-Glo luminescence; further: nearly all actives have a fitted effect of over 60% in size
#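 ADP-Glo luminescence quantified ADP after 45 min at room temperature, with 1.25 nM T. brucei PFK, 0.1 mM ATP and 0.5 mM fructose-6-phosphate in pH 8.0 TEA buffer. qHTS titrations up to 57 µM; curves classified by quality.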
# Tb PFK KinaseGlo: Tb PFK orthogonal confirmatory assay using ATP depletion (Kinase-Glo Plus) as an alternative measure of Tb PFK activity: Hit Validation; shares compounds with Tb PFK inh-1; Tb PFK enzyme, ATP depletion, Kinase-Glo Plus luminescence; Potency, µM (doses to about 57.5 µM); 47% of 1,100 active; calls by dose curve; further: nearly all actives have a fitted effect of over 60% in size
# Tb PFK inh-2: Inhibitors of T. brucei phosphofructokinase: Hit Validation; Potency, µM (titrated, usually from 57.5 µM), actives largely listed as inhibitors; shares compounds with Tb PFK inh-1; purified T. brucei PFK, ADP-Glo luminescence, 45 min; 41% of 1,100 active; further: nearly all actives have a fitted effect of over 60% in size
# Numbers stand for hits; i = inactive; ? = inconclusive; nt = no result given. Rows were chosen to be rich in hits. Some 0.42% of all compounds tested hit in one or more screens of this group. Unless noted, the call rests on the fitted dose curve; in most records, active means well fitted curve in the direction sought with a large enough effect; inconclusive means small, poorly fitted or top-dose-only effect, or another doubt; inactive means no such curve, though single readings can be large; an effect the other way counts as inactive or inconclusive.
SMILES,B2AR arrestin,GLS inhibitor,BCR signal inh,Pin1 inh,Tb PGK inh,Tb PFK inh-1,Tb PFK KinaseGlo,Tb PFK inh-2
NC(=O)c1c(NC(=O)c2ccc(S(=O)(=O)N(CCCl)CCCl)cc2)sc2c1CCCCC2,i,i,i,i,i,i,nt,nt
CC(C)c1cccc(C(C)C)c1OC(=O)NC(=O)c1c(F)cccc1F,i,i,?,i,i,i,nt,nt
CCOc1ccc(C=NNc2ccc(S(=O)(=O)Nc3ccccc3C(=O)O)cc2[N+](=O)[O-])cc1OC,i,i,?,nt,?,?,6µM,3µM
COc1ccccc1NS(=O)(=O)c1cccc(-n2c(O)c(C=Nc3ccccc3C(=O)O)c3ccccc3c2=O)c1,i,i,?,nt,i,?,i,?
COc1ccc(N2C(=O)/C(=C/c3ccc(C)o3)C(=O)NC2=S)cc1,i,?,i,i,i,i,nt,nt
COc1ccc(OC)c(NC(=O)c2cc(-c3cc(C)ccc3O)n[nH]2)c1,i,i,?,?,i,?,i,?
C[C@@H]1O[C@@H](O[C@@H]2[C@@H](O)[C@H](OCCc3ccc(O)c(O)c3)O[C@H](CO)[C@H]2OC(=O)/C=C/c2ccc(O)c(O)c2)[C@H](O)[C@H](O)[C@H]1O,i,?,i,i,i,1.7µM,4.8µM,4.8µM
COc1ccc(NS(=O)(=O)c2ccc(C)c(NC(=O)CN3C(=O)NC4(CCCC4)C3=O)c2)cc1,i,i,i,i,i,?,i,?
CCCN(CC(=O)Nc1ccccc1C)C(=O)CCl,i,i,?,i,i,i,nt,nt
COc1ccc(C(=O)CSC#N)cc1OC,i,i,?,i,i,?,4.8µM,12µM
O=C(O)c1ccc[nH]c1=S,i,?,i,i,i,i,nt,nt
COc1cccc(-c2nc3c(C#N)c[nH]n3c2NC2CCCCC2)c1OC,nt,?,nt,i,i,nt,nt,nt
Cc1ccc(S(=O)(=O)CCC(=O)c2cccc([N+](=O)[O-])c2)cc1,i,i,?,i,i,13µM,21µM,?
COc1ccccc1/C=C1\SC(=S)N(NS(=O)(=O)c2ccccc2)C1=O,i,i,i,i,i,?,i,?
Cc1sc2ncnc(SCC(=O)Nc3ccc(S(=O)(=O)N4CCOCC4)cc3)c2c1C,i,i,i,?,i,i,nt,nt
Cc1noc(NS(=O)(=O)c2ccc(NC(=O)c3cnc4scc(C)n4c3=O)cc2)c1C,i,i,i,?,i,?,i,?
O=C1NC(=O)C(=Cc2ccc3c(c2)OCO3)C(=O)N1,i,nt,i,nt,nt,i,nt,nt
Cc1cc(C)c2c(=O)n(CC(=O)Nc3cccc(Cl)c3C)sc2n1,i,?,i,i,i,4.8µM,?,6µM
COc1ccc(CCNc2oc(-c3ccc(OC)c(OC)c3)nc2P(=O)(OC)OC)cc1OC,i,?,?,i,i,i,nt,nt
O=c1cc(-c2ccccc2)oc2cc(O)c(O)c(O)c12,i,i,i,?,i,7.6µM,2.7µM,5.4µM
C=CCN1C(=O)/C(=C2/Sc3ccccc3N2CCCS(=O)(=O)O)SC1=S,i,?,i,?,i,?,i,?
CC(=O)NC(C)c1ccc(Cl)c(Cl)c1 (configuration not stated),i,i,i,i,i,?,21.3µM,30.1µM
O=C(COc1ccc(F)c(Cl)c1)c1ccc[nH]1,i,i,i,i,i,?,?,?
Cc1ccc(-n2c(N)c(C(=O)N3CCN(C)CC3)sc2=S)cc1,i,i,i,i,i,13µM,3.8µM,9.5µM
O=c1c2ccccc2sn1-c1cc(S(=O)(=O)N2CCOCC2)ccc1N1CCCC1,i,?,?,i,i,9.53µM,?,?
SMILES,B2AR arrestin,GLS inhibitor,BCR signal inh,Pin1 inh,Tb PGK inh,Tb PFK inh-1,Tb PFK KinaseGlo,Tb PFK inh-2
Cc1ccc(S(=O)(=O)Oc2ccccc2C=C2C(=O)N(C)C(=O)N(C)C2=O)cc1,i,i,i,i,i,i,nt,nt
COc1ccccc1N=Cc1c(O)n(C)c(=O)n(C)c1=O,i,i,i,i,i,i,nt,nt
CN1CC[C@]23c4c5ccc(O)c4OC2C(O)CCC3[C@H]1C5 (some centres not stated),nt,i,nt,nt,nt,nt,nt,nt
Cc1cc(C(=O)COC(=O)c2cc(Cl)c(O)c(Cl)c2)c(C)n1C,i,?,i,?,i,17µM,?,i
COc1ccccc1CC(=O)Nc1ccc2c(c1)C(=O)NC2=O,i,i,?,i,i,?,?,?
O=C(O)CC1S/C(=N/N=C/c2ccc(-c3ccc(Cl)cc3[N+](=O)[O-])o2)NC1=O (configuration not stated),i,i,i,?,i,?,i,?
O=C1CCC/C(=N/NC(=O)c2cc(NS(=O)(=O)c3cccs3)cc(NS(=O)(=O)c3cccs3)c2)C1,i,i,i,i,i,?,21µM,?
O=C(CCn1c(=O)oc2ccc(Cl)cc21)N1CCN(c2ccccc2)CC1,i,i,?,i,i,i,nt,nt
COc1nccnc1NS(=O)(=O)c1ccc(NCc2cc(Br)ccc2O)cc1,i,i,i,?,i,?,?,i
CCn1c(C)c(CS(=O)(=O)c2ccccc2)[nH]c1=O,i,i,?,i,i,?,i,?
O=C(Nc1nc2ccccc2s1)c1cccn(Cc2ccccc2)c1=O,nt,i,i,i,i,nt,nt,nt
CCC1CC2CC3c4[nH]c5ccc(OC)cc5c4CCN(C2)C13 (configuration not stated),nt,i,nt,nt,nt,nt,nt,nt
COc1ccc(C(=O)Nc2ccc3c(c2)N(C)C(=O)c2ccccc2S3)cc1OC,nt,i,i,i,i,nt,nt,nt
